Reference: PubChem BioAssay (EPA / NIEHS)
Calls of active or inactive are those of the source. The calls were made as follows: active = hit-call score of the fitted dose curve at least 0.9, where 1 is the maximum; inactive = score below 0.9.

Experiments:
Details in all cases: mRNA level, 48 h; actives raise or lower the signal
[1] = read-out: Fatty Acid-Binding Protein 1 (FABP1), FABP1 (gene 2168); experiment: LTEA_HepaRG_FABP1: Life Technologies and Expression Analysis (LTEA) Assay for Fatty Acid-Binding Protein 1 (FABP1) using HepaRG (AID 2283494)
Outline: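 HepaRG, 48 h post-plating switched to serum-free induction medium, then dosed 48 h (duplicate, 8 pts, ≤100 uM, 0.5% DMSO). RNA → Fluidigm TaqMan qRT-PCR, FABP1 normed to ACTB/GAPDH/POLR2A. Bidirectional curve fit vs DMSO.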

[2] = read-out: Cytochrome P450 4A22 (Homo sapiens) (UniProt Q5TCH4); experiment: LTEA_HepaRG_CYP4A22: Life Technologies and Expression Analysis (LTEA) Assay for Cytochrome P450 4A22 (CYP4A22) using HepaRG (AID 2283495)
Outline: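 Differentiated HepaRG cells in serum-free induction medium exposed 48 h in duplicate to eight half-log concentrations up to 100 uM in 0.5% DMSO. CYP4A22 mRNA quantified by TaqMan qRT-PCR, normalized to ACTB, GAPDH and POLR2A; bidirectional fit versus DMSO.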

[3] = read-out: Cytochrome P450 7A1 (Homo sapiens) (UniProt P22680); experiment: LTEA_HepaRG_CYP7A1: Life Technologies and Expression Analysis (LTEA) Assay for Cytochrome P450 7A1 (CYP7A1) using HepaRG (AID 2283496)
Outline: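 Gene expression endpoint in human HepaRG liver cells treated for 48 h with test chemicals (up to 100 uM, 0.5% DMSO). Values come from bidirectional concentration-response fitting versus DMSO.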

[4] = read-out: Glutathione S-Transferase (GSTA2), GSTA2 (gene 2939); experiment: LTEA_HepaRG_GSTA2: Life Technologies and Expression Analysis (LTEA) Assay for Glutathione S-Transferase (GSTA2) using HepaRG (AID 2283497)
Outline: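 HepaRG, 48 h dosing, 8-pt half-log CRC from 100 uM, 0.5% DMSO vehicle, n=2; RNA → Fluidigm TaqMan qRT-PCR; GSTA2 vs ACTB/GAPDH/POLR2A; gain/loss fit vs DMSO.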

[5] = read-out: Glutamate-cysteine ligase catalytic (GCLC), GCLC (gene 2729); experiment: LTEA_HepaRG_GCLC: Life Technologies and Expression Analysis (LTEA) Assay for Glutamate-cysteine ligase catalytic (GCLC) using HepaRG (AID 2283498)
Outline: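 Read-out is GCLC transcript level by Fluidigm-based TaqMan qRT-PCR, normalized to three housekeeping genes and fitted in both directions relative to 0.5% DMSO. Human HepaRG cells received chemicals for 48 h, up to 100 uM.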

[6] = read-out: growth arrest and DNA damage 45 (GADD45G), GADD45G (gene 10912); experiment: LTEA_HepaRG_GADD45G: Life Technologies and Expression Analysis (LTEA) Assay for growth arrest and DNA damage 45 (GADD45G) using HepaRG (AID 2283499)
Outline: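 Differentiated human HepaRG cells, 48 h post-plating, exposed 48 h in serum-free induction medium to 8 half-log concentrations (top 100 uM, 0.5% DMSO) in duplicate. GADD45G mRNA measured by Fluidigm TaqMan qRT-PCR, normalized to ACTB, GAPDH, POLR2A; bidirectional fit versus DMSO.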

[7] = read-out: Glutamate-cysteine ligase regulatory (GCLM), GCLM (gene 2730); experiment: LTEA_HepaRG_GCLM: Life Technologies and Expression Analysis (LTEA) Assay for Glutamate-cysteine ligase regulatory (GCLM) using HepaRG (AID 2283500)
Outline: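 Human liver HepaRG cultures receive test chemicals for 48 hours at up to 100 uM in 0.5% DMSO. GCLM expression is measured by qRT-PCR and analysed for increases or decreases against vehicle.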

[8] = read-out: Glutathione S-transferase M3 (GSTM3), GSTM3 (gene 2947); experiment: LTEA_HepaRG_GSTM3: Life Technologies and Expression Analysis (LTEA) Assay for Glutathione S-transferase M3 (GSTM3) using HepaRG (AID 2283501)
Outline: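 Differentiated human HepaRG cells were exposed in duplicate for 48 h in serum-free induction medium, 8 points from 100 uM top in half-log steps, 0.5% DMSO. GSTM3 mRNA was measured by TaqMan qRT-PCR, normalized to ACTB, GAPDH and POLR2A; bidirectional fit versus DMSO.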

[9] = read-out: Heat shock 70 kDa protein 1 (HSPA1A), gene 3303; experiment: LTEA_HepaRG_HSPA1A: Life Technologies and Expression Analysis (LTEA) Assay for Heat shock 70 kDa protein 1 (HSPA1A) using HepaRG (AID 2283502)
Outline: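 HSPA1A induction in human HepaRG liver cells is measured after 48 h of chemical treatment (100 uM maximum, 0.5% DMSO vehicle). Expression comes from qRT-PCR normalized to endogenous controls.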

[10] = read-out: 3-Hydroxy-3-Methylglutaryl-CoA Synthase 2 (HMGCS2), HMGCS2 (gene 3158); experiment: LTEA_HepaRG_HMGCS2: Life Technologies and Expression Analysis (LTEA) Assay for 3-Hydroxy-3-Methylglutaryl-CoA Synthase 2 (HMGCS2) using HepaRG (AID 2283504)
Outline: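 Human HepaRG cells in serum-free induction medium were exposed in duplicate for 48 h to 8-point half-log series from 100 uM top in 0.5% DMSO. HMGCS2 mRNA measured by TaqMan qRT-PCR, normalised to ACTB, GAPDH, POLR2A; bidirectional fit versus DMSO.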

[11] = read-out: HGF (gene 3082); experiment: LTEA_HepaRG_HGF: Life Technologies and Expression Analysis (LTEA) Assay for Hepatocyte Growth Facto (HGF) using HepaRG (AID 2283505)
Outline: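 Differentiated HepaRG cells in serum-free induction medium exposed 48 h in duplicate, 8 half-log concentrations from 100 uM in 0.5% DMSO. HGF mRNA by qRT-PCR, normalised to ACTB, GAPDH, POLR2A; bidirectional fitting.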

[12] = read-out: Insulin Like Growth Factor 1 (IGF1), IGF1 (gene 3479); experiment: LTEA_HepaRG_IGF1: Life Technologies and Expression Analysis (LTEA) Assay for Insulin Like Growth Factor 1 (IGF1) using HepaRG (AID 2283506)
Outline: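 Using human HepaRG liver cells, IGF1 transcript induction or suppression is measured 48 h after dosing across eight concentrations capped at 100 uM. Values derive from bidirectional concentration-response fitting with DMSO as baseline.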

[13] = read-out: Intercellular Adhesion Molecule 1 (ICAM1), ICAM1 (gene 3383); experiment: LTEA_HepaRG_ICAM1: Life Technologies and Expression Analysis (LTEA) Assay for Intercellular Adhesion Molecule 1 (ICAM1) using HepaRG (AID 2283507)
Outline: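 Differentiated human HepaRG cells in serum-free induction medium exposed 48 h in duplicate to 8 half-log concentrations (top 100 uM, 0.5% DMSO). ICAM1 mRNA quantified by TaqMan qRT-PCR, normalized to ACTB, GAPDH and POLR2A; bidirectional fitting versus DMSO.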

[14] = read-out: Insulin-like growth factor-binding protein 1 (IGFBP1), IGFBP1 (gene 3484); experiment: LTEA_HepaRG_IGFBP1: Life Technologies and Expression Analysis (LTEA) Assay for Insulin-like growth factor-binding protein 1 (IGFBP1) using HepaRG (AID 2283508)
Outline: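 HepaRG cells, plated 48 h then switched to serum-free induction medium, exposed in duplicate for 48 h to 8-point half-log series from 100 uM in 0.5% DMSO. mRNA measured by qRT-PCR, normalized to ACTB/GAPDH/POLR2A; bidirectional fit versus DMSO.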

[15] = read-out: Interleukin 6 (IL6), IL6 (gene 3569); experiment: LTEA_HepaRG_IL6: Life Technologies and Expression Analysis (LTEA) Assay for Interleukin 6 (IL6) using HepaRG (AID 2283509)
Outline: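 HepaRG, ~100,000 cells/well, 48 h pre-culture; serum-free induction medium; cmpd 8-pt half-log from 100 uM, 0.5% DMSO, duplicate, 48 h. Lysis in RLT, TaqMan qRT-PCR; gain or loss vs DMSO.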

[16] = read-out: Interleukin 6 Receptor (IL6R), IL6R (gene 3570); experiment: LTEA_HepaRG_IL6R: Life Technologies and Expression Analysis (LTEA) Assay for Interleukin 6 Receptor (IL6R) using HepaRG (AID 2283510)
Outline: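 Concentration-response in human liver HepaRG cells: eight concentrations from 100 uM downward by half-logs, 48 h exposure, 0.5% DMSO vehicle. IL6R mRNA change measured by qRT-PCR and fitted in both directions relative to vehicle.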

[17] = read-out: Potassium channel subfamily K member 1 (KCNK1), KCNK1 (gene 3775); experiment: LTEA_HepaRG_KCNK1: Life Technologies and Expression Analysis (LTEA) Assay for Potassium channel subfamily K member 1 (KCNK1) using HepaRG (AID 2283511)
Outline: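 Gain or loss of KCNK1 mRNA is the read-out, quantified by qRT-PCR against three housekeeping genes after 48 h chemical treatment of human HepaRG liver cells. Concentrations ran from 100 uM downward in half-log steps, vehicle 0.5% DMSO.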

[18] = read-out: Keratin 19 (KRT19), KRT19 (gene 3880); experiment: LTEA_HepaRG_KRT19: Life Technologies and Expression Analysis (LTEA) Assay for Keratin 19 (KRT19) using HepaRG (AID 2283512)
Outline: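 Differentiated HepaRG cells in serum-free induction medium, exposed 48 h in duplicate to 8 half-log concentrations up to 100 uM in 0.5% DMSO. KRT19 mRNA by qRT-PCR, normalized to ACTB, GAPDH, POLR2A; bidirectional fit vs DMSO.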

[19] = read-out: JUN Transcription Factor, JUN (gene 3725); experiment: LTEA_HepaRG_JUN: Life Technologies and Expression Analysis (LTEA) Assay for JUN Transcription Factor using HepaRG (AID 2283513)
Outline: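 Human HepaRG liver cells receive test chemicals in 0.5% DMSO for 48 h across an eight-point range topping at 100 uM. Expression changes in JUN are scored in both directions against the DMSO vehicle.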

Measured: AC50

CCc1nn(C)c(C(=O)NCc2ccc(C(C)(C)C)cc2)c1Cl
active: [1] 5 µM | [2] 0.677 µM | [3] 11.9 µM | [4] 11.9 µM | [5] 50 µM | [6] 0.6 µM | [7] 12.2 µM | [8] 4.76 µM | [9] 9.92 µM | [10] 8.88 µM | [11] 78.6 µM | [12] 0.782 µM | [13] 2.34 µM | [14] 2.34 µM | [15] 1.37 µM | [17] 9.92 µM | [18] 0.616 µM
inactive: [16] | [19]

O=C(O)COc1nc(Cl)c(Cl)cc1Cl
inactive: all assays above

CON(C)C(=O)Nc1ccc(Cl)c(Cl)c1
active: [1] 37.6 µM | [2] 84.4 µM | [3] 16.8 µM | [4] 50 µM | [5] 80 µM | [7] 73.2 µM | [10] 63.4 µM | [12] 50 µM | [14] 50 µM | [18] 48.5 µM
inactive: [6] | [8] | [9] | [11] | [13] | [15] | [16] | [17] | [19]

CC(C)C1(C)N=C(c2nc3ccccc3cc2C(=O)O)NC1=O (centres undefined)
inactive: all assays above

N#CC(CCc1ccc(Cl)cc1)(Cn1cncn1)c1ccccc1 (centres undefined)
inactive: [5] | [8] | [16] | [18]
active: [1] 79.4 µM | [2] 40.4 µM | [3] 75.3 µM | [4] 68 µM | [6] 40 µM | [7] 67.3 µM | [9] 79.5 µM | [10] 67.9 µM | [11] 93.6 µM | [12] 50 µM | [13] 71.6 µM | [14] 74.4 µM | [15] 80.2 µM | [17] 44.6 µM | [19] 90.3 µM

C=CCC1=C(C)[C@@H](OC(=O)[C@@H]2[C@@H](C=C(C)C)C2(C)C)CC1=O
active: [1] 50 µM | [2] 83.9 µM | [10] 50 µM | [12] 50 µM
inactive: all other assays above
